# Measured values published in PubChem BioAssay.
# Assay: compound effects on differentiated 3T3-L1 adipocyte viability – cell-based, 3T3-L1 adipocytes, calcein-AM fluorescence, 48 h, basal, profiling panel (AID 1163)
# Conditions: 3T3-L1 adipocytes viability, higher = more signal
# Further: test concentration not given here.
row,Compound,z-score
1,CCCC[C@@H]1C[C@H]1[C@@H](NC(=O)c1cccnc1)c1ccc(-c2ccccc2)cc1,-0.438
2,O=C1O[C@@H](c2ccccc2)[C@@H](c2ccccc2)N2[C@@H](c3ccc(O)cc3)[C@]3(C(=O)Nc4ccc(C#CCCO)cc43)[C@@H](C(=O)Nc3nc4ccccc4s3)[C@H]12,0.225
3,O=C(O)[C@]1(Cc2ccccc2)N=C(c2ccc(OCCCO)cc2)O[C@@H]1c1ccccc1,-1.44
4,Cc1ccc(S[C@]2(C(=O)NCc3ccccc3)CC(=O)N(C(C)C)[C@@H]2c2ccc(CO)cc2I)cc1,0.152
5,Cc1ccc(C(C)CC(O)C2C=CC3C(=O)N(c4ccccc4)C(=O)C3N2Nc2ccc(C(C)C)cc2)o1 (stereo not drawn),-0.279
6,C=CC[C@]12N=C(c3ccc(OCCCO)cc3)O[C@H]1c1ccccc1N(C)C2=O,0.614
7,C=C(COC)/C(=C/C[C@@H](OC(=O)c1ccncc1)c1ccc(CO)o1)c1cnc2ccccc2c1,0.513
8,O=C1NC(=O)C2C1C=CC(C(O)c1cc(C(F)(F)F)cc(C(F)(F)F)c1)N2Nc1ccc(Cl)cc1Cl (stereo not drawn),0.0578

# Assay: compound effects on hepatocellular carcinoma cell viability – HepG2, calcein-AM fluorescence, 48 h, basal, profiling panel (AID 1164)
# Conditions: higher = more signal
row,Compound,z-score
1,O=C1c2ccccc2[C@](Cc2ccccc2I)(C(=O)NCCN2CCOCC2)[C@H](c2ccc(CO)cc2)N1Cc1ccccc1,1.14
2,CN(C)CCCCNC(=O)[C@H]1C[C@H]2C(=O)N3CCC[C@H]3C(=O)N2[C@H]1c1ccc(O)cc1,-0.55
3,C=C(CCCC)C(=O)CC[C@@H](OC(=O)c1ccccc1-c1ccccc1C(=O)O)c1cccc(OCCO)c1,0.215
4,C=C(C(=O)CC[C@H](OC(=O)c1cccnc1)c1ccc(CO)o1)C(C)C,-0.676
5,COc1ccc(C#Cc2ccc3c(c2)[C@]2(C(=O)N3)[C@H](C(=O)N3CCc4cc(OC)c(OC)cc4C3)[C@H]3C(=O)O[C@H](c4ccccc4)[C@H](c4ccccc4)N3[C@@H]2c2ccc(O)cc2)cc1,0.615
6,[N-]=[N+]=NCc1ccccc1C[C@@]1(C(=O)N2CCCCC2)N=C(c2ccc(OCCCO)cc2)O[C@@H]1c1ccccc1N=[N+]=[N-],0.471
7,C=C[C@@H](COC(C)=O)NS(=O)(=O)c1ccc(Br)cc1,1.04
8,CCOC(=O)C[C@H]1[C@H](OC(=O)c2ccc(-c3ccccc3)cc2)[C@@H](NC(=O)c2ccc3ccccc3c2)c2cc(OCCCO)ccc2N1C(=O)c1ccc2ccccc2n1,-0.573
9,CC(C)(C)OC(=O)CC[C@]1(C(=O)NCCN2CCOCC2)N=C(c2ccc(OCCCO)cc2)O[C@H]1c1ccccc1,0.549
10,C=CCOC(=O)[C@@H]1[C@H]2C(=O)O[C@H](c3ccccc3)[C@H](c3ccccc3)N2[C@H](c2ccc(OCCOC(=O)[C@H]3C[C@H]4C(=O)N[C@@H](CC(C)C)C(=O)N4[C@H]3c3ccc(O)cc3)cc2)[C@@]12C(=O)Nc1ccc(I)cc12,1.02
11,O=C(CS)NCCCCCCNC(=O)[C@@H]1C[C@@H]2C(=O)N3CCC[C@H]3C(=O)N2[C@@H]1c1cccc(OCCO)c1,1.02
12,COc1ccccc1CN1C(=O)c2ccccc2[C@@H](C(=O)NC(C)C)[C@@H]1c1ccc(CO)cc1,1.95
13,C=CCOC(=O)[C@@H]1[C@H]2C(=O)O[C@H](c3ccccc3)[C@H](c3ccccc3)N2[C@H](c2ccc(OCCOC(=O)[C@H]3C[C@H]4C(=O)N[C@@H](CCCCNC(C)=O)C(=O)N4[C@H]3c3cccc(OCCO)c3)cc2)[C@@]12C(=O)Nc1ccc(I)cc12,0.821
14,O=C1OCC=C[C@H]2OC34C=CCN(Cn5nnc6ccccc65)C(=O)[C@H]3N(CCCCCCO)C(=O)[C@@H]4[C@@H]12 (stereo partly drawn),0.226
15,COC(=O)Cn1c(C(=O)N2CCCC2)cc2c1C[C@H]1CN(C(=O)c3ccccc3)[C@@](Cc3ccc(F)cc3)(C(=O)OC)[C@@H]21,0.476
16,COc1cc(OC)c(C(O)C2C=CC3C(=O)N(c4ccccc4)C(=O)C3N2Nc2ccc(C#N)cc2)cc1Br (stereo not drawn),-0.268
17,COc1ccc([Si](C)(C)[C@@H]2[C@@H](CC(=O)N3CCC[C@H]3CO)O[C@]3(C(=O)N(Cc4ccc(N5C(=O)c6cccc7cccc5c67)cc4)c4ccccc43)[C@H]2C)cc1,-2.94
18,CC=CC(O)C1C=CC2C(=O)N(c3ccccc3)C(=O)C2N1Nc1ccccc1 (stereo not drawn),1.05
19,CC(C)C(=C=CC[C@@H](O)c1ccccc1OCCO)C[C@@H](O)COCc1ccccc1,0.146
20,CC(C)(C)N1CC=CC23O[C@@H]4C=CCOC(=O)[C@@H]4[C@H]2C(=O)N(CCCO)[C@@H]3C1=O (stereo partly drawn),-0.0446
